RPL19A-GFP yeast = yeast TOR pathway RPL19A-GFP modulation | S. cerevisiae RPL19A-GFP strain, flow cytometry, 3 h; stronger effect = lower value | percent response vs DMSO, % at 10 µM | 330,000 compounds, 0.3% hits;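 active = percent response vs DMSO below 50%; inconclusive = fewer than 70 events counted for the yeast strain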;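 note: median channel GFP fluorescence of the barcoded RPL19A-GFP strain; ratio of sample median GFP to plate DMSO average so 100% = DMSO; lower means less RPL19A-GFP as with rapamycin TOR inhibition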
LAP4-GFP MLPCN = alters LAP4-GFP fluorescence in TOR pathway yeast screen; S. cerevisiae LAP4-GFP multiplex, flow cytometry GFP, 3 h; median GFP as percent of DMSO wells; GFP response vs DMSO, % at 10 µM; 320,000 compounds, 0.34% hits; AID 2023;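 active = GFP response vs DMSO above a set limit, about the screen mean plus 3 SD, cut at about 150% in these data; inconclusive = under 70 cell events counted for the yeast strain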
CIT2-GFP yeast = alters CIT2-GFP fluorescence in TOR pathway yeast screen. AID 2029. GFP response vs DMSO, % at 10 µM. S. cerevisiae CIT2-GFP strain, flow cytometry, 3 h; 100 means same as DMSO wells. 320,000 compounds, 0.065% hits;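 active = GFP response relative to DMSO above a set limit, near the screen mean plus 3 SD, cut at about 150% in these data; inconclusive = Fewer than 70 cells measured for a yeast strain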;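 note: ratio of well median GFP fluorescence to mean of DMSO wells on the plate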
AGP1 TOR yeast = alters AGP1-GFP fluorescence in TOR pathway yeast screen | GFP response vs DMSO, % at 10 µM | S. cerevisiae AGP1-GFP multiplex flow cytometry, 3 h; GFP as percent of DMSO wells | 320,000 compounds, 0.02% hits;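 active = GFP response relative to DMSO above a set limit, near screen average plus 3 SD, cut at about 150% in these data; inconclusive = fewer than 70 cells counted for the yeast strain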;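 note: median GFP channel fluorescence of the gated AGP1 strain per well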
VLA-4 inh = inhibition in a human VLA-4 binding assay. 330,000 compounds, 0.2% hits. VLA-4 expressing cells, ligand binding flow cytometry. inhibition, % (about 7 µM as worked out from the volumes in the protocol). P13612; in the data active = inhibition above about 50%
Target sequence (P13612 whole entry, looked up): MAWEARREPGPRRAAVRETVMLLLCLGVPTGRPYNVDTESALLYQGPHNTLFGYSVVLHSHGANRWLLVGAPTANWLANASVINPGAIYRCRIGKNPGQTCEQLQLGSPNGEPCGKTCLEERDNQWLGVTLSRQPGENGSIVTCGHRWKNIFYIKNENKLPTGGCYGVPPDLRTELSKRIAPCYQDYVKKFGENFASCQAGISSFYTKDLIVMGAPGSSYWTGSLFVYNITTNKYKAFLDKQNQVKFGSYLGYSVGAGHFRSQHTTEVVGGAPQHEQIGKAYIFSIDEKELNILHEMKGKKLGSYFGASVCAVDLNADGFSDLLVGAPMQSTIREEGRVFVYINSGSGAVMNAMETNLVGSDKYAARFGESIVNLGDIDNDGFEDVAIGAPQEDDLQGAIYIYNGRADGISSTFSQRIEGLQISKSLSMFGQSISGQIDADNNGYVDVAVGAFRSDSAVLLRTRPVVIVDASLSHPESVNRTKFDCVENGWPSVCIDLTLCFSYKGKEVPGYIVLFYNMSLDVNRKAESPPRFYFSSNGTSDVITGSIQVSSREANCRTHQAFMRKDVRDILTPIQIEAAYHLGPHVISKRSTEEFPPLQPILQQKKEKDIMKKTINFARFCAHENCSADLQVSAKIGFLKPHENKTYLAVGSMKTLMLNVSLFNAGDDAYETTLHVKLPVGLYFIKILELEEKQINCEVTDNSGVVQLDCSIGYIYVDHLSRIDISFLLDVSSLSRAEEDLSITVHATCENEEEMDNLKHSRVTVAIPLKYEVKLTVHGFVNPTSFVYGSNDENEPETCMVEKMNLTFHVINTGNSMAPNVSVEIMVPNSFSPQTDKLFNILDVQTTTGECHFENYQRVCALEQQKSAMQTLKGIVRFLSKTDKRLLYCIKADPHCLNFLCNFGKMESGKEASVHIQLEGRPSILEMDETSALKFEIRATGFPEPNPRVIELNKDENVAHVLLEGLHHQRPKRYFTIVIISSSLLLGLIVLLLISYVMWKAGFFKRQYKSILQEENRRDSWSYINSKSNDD
MEP2-GFP yeast = modulators of TOR pathway MEP2-GFP in S. cerevisiae; S. cerevisiae MEP2-GFP strain, flow cytometry GFP, 3 h; 100% = DMSO control level; GFP response vs DMSO, % at 10 µM; 330,000 compounds, 0.51% hits;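 active = GFP response versus DMSO above a set limit, roughly screen mean plus 3 SD, cut at about 180% in these data; inconclusive = fewer than 70 cells counted for a yeast strain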;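 note: median GFP fluorescence of the barcode-gated MEP2-GFP cells per well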
The depositor's hits bear a star; i = inactive; ? = inconclusive; . = not tested or not shown; [ ] = another dose, or the depositor's remark. Sampled rows, rich in hits. Any-hit rate of the full collection: about 1.1%.

SMILES	RPL19A-GFP yeast	LAP4-GFP MLPCN	CIT2-GFP yeast	AGP1 TOR yeast	VLA-4 inh	MEP2-GFP yeast
COCCCN(C(=O)CCOc1ccccc1C)c1c(N)n(Cc2ccccc2)c(=O)[nH]c1=O	92	99	88	94	5	97
CCc1cccc(C)c1NC(=O)CC1Oc2ccc(C)cc2NC1=O (stereo not drawn)	110	134	153*	99	12	203*
COCCCNC(=O)CC(NS(=O)(=O)c1ccc(Cl)cc1)c1ccco1 (stereo not drawn)	105	100	111	106	6	104
COc1cccc(CNC(=O)CCC(=O)N2Cc3cccc(OC)c3Oc3ncccc32)c1OC	26*	79	84	17	-11	146
Cc1nn(-c2ccccc2)c(Cl)c1/C=N/NC(=O)c1[nH]ncc1Br	100	93	103	104	6	103
COc1ccc(NC(=O)[C@H](C)NC(=O)C2CCN(S(=O)(=O)c3ccc(C)cc3)CC2)cc1	97	95	102	99	4	102
Cc1[nH]c2ccccc2c1/C=N/NC(=O)Nc1ccccc1	24*[may fluoresce violet]	126	?	?	3	88
Nc1ccc(S(=O)(=O)Nc2ccc(S(N)(=O)=O)cc2)cc1	102	96	101	101	-5	104
CC(=O)NC(C)(CC(=O)c1ccccc1)c1ccccc1 (stereo not drawn)	102	128	109	113	-8	101
COC/C=C/C1=CC2=CC(=O)C(C)(OC(=O)c3cccs3)C(=O)C2=CO1 (stereo not drawn)	98	92	102	103	-6	100
Cc1ccc(Nc2c(-c3ccccn3)nc3ccc(C)cn23)cc1	49*	133	104	27	1	233*
CCn1c(SCC(=O)Nc2nnc(C)s2)nnc1C(C)NC(=O)c1ccccc1F (stereo not drawn)	59	86	?	?	0	225*[may fluoresce violet]
CCOc1ncccc1C(=O)NCCc1ccc(S(N)(=O)=O)cc1	38*[may fluoresce violet]	60	?	?	-2	231*[may fluoresce violet]
Cc1csc(NC(=O)c2nc(-c3ccccc3)n(-c3ccccc3)n2)n1	30*[may fluoresce violet]	93	?	22	18	223*[may fluoresce violet]
COc1cccc(C2NC(=O)NC(O)(C(F)(F)F)C2C(=O)c2cccnc2)c1OC (stereo not drawn)	57	103	?	23	33	203*[may fluoresce violet]
CC1(C)CC(n2c(=S)[nH]c3ccccc3c2=O)CCO1 (stereo not drawn)	.	98	?	29	-1	267*[may fluoresce violet]
O=C(/C=C/c1ccccc1Cl)OCC(=O)c1ccc[nH]1	96	127	83	93	-1	101
O=C(OCCCOC(=O)c1ccc(Br)o1)c1ccc(Br)o1	101	158*	79	108	-2	107
CC(=O)c1cccc(NC(=O)Cn2c(=O)oc3cc(S(=O)(=O)N4CCCC4)ccc32)c1	101	90	89	102	1	101
Cc1cc(NS(=O)(=O)c2ccc(NC(=O)Nc3ccccc3)cc2)no1	99	98	101	100	6	114
Cc1cc(NS(=O)(=O)c2ccc(NS(=O)(=O)c3cc(C)c(Cl)cc3Cl)cc2)no1	100	108	154*[may fluoresce green]	116	-1	117
CC(=O)Nc1ccc(NC(=O)CSc2ccc3nnc(-c4ccccn4)n3n2)cc1	102	94	.	94	-7	162
CN(Cc1ccccc1)C1CCNCC1	107	100	103	101	12	112
CC(=O)Nc1ccc(Nc2cc(C)nc3c(-c4ccc(Cl)cc4)c(C)nn23)cc1	99	127	102	87	6	262*
Cc1onc(-c2ccccc2Cl)c1C(=O)N1CCC(Cc2ccccc2)CC1	27*[may fluoresce violet]	51	?	?	2	240*[may fluoresce violet]
COc1ccc(-c2nn(-c3ccccc3)cc2CNC[C@H]2O[C@@H](n3cnc4c(N)ncnc43)[C@H](O)[C@@H]2O)cc1	98	101	103	100	-18	95
Cc1cccc(NC(=O)N2CCC(NC(=O)C3CCCCC3)CC2)c1	102	118	103	104	11	105
COc1ccc(C2/C(=C(/O)c3ccccc3)C(=O)C(=O)N2CCO)cc1 (stereo not drawn)	62	91	?	25	3	212*[may fluoresce violet]
O=C(CSC1=NS(=O)(=O)c2ccccc2N1)NCc1ccc(F)cc1	99	100	100	101	-7	102

Bioassay records from PubChem.
